The record followed here is PubChem BioAssay (NCATS).

Records with an inconclusive call do not appear. The source made the active and inactive calls. Calls follow the shape of the dose curve; as a rule, active = well fitted inhibition curve with a large enough effect; inconclusive = small, poorly fitted or top-dose-only effect; inactive = flat fitted curve, though single readings scatter.
Potency is read from the fitted curve at half-maximal effect.

For the assay, the target named is Glutathione peroxidase 1 (Homo sapiens) (UniProt P07203). Briefly: Primary qHTS Assay for Inhibitors of Recombinant Selenoprotein Glutathione Peroxidase 1 (GPX1) (AID 1845191). Also: nearly all actives have a fitted effect of over 65% in size. The note with it: recombinant GPX1, GR-coupled NADPH fluorescence, 15 min; series mostly up to 48.8 µM; activity, negative = inhibition: at the top concentration. An excerpt: Assay Provider: Elias S.J. Arner MD PhD.
Glutathione peroxidase 1 (Homo sapiens), sequence (P07203 whole entry, looked up): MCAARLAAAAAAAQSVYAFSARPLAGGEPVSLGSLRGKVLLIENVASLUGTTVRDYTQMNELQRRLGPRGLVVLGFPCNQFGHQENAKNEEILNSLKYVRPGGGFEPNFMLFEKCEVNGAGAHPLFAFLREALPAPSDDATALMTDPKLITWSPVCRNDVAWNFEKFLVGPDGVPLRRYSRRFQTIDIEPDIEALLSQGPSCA
Department of Medical Biochemistry and Biophysics
Karolinska Institutet, Solna, Stockholm, Sweden
Selenoprotein glutathione peroxidases (GPX), like the ubiquitously expressed GPX1 and the ferroptosis modulator GPX4, enact their antioxidant activities by reducing hydroperoxides using glutathione. […] GPX1 and GPX4 inhibitors have thus shown promise as anti-cancer agents. Existing inhibitors are often promiscuous, or modulate GPX activity only indirectly, so novel direct inhibitors identified through screening against GPX1 and GPX4 could be valuable. Here, we developed optimized glutathione reductase (GR)-coupled GPX assays for the biochemical high-throughput screen (HTS) of almost 12,000 compounds with known mechanisms of action. Initial hits were triaged using a GR counter-screen, assessed for isoform specificity using a separate GPX2 assay, and were assessed for general selenocysteine-targeting activity using a thioredoxin reductase (TXNRD1) assay. With this suite of assays, we identified novel GPX1/GPX2- and GPX4-specific inhibitors and can here present a validated pipeline for future discovery research for selenoprotein-targeting agents.
SEQUENCE No. (e.g., 1, 2, 3, etc.); […] (e.g., Cells, Incubation, Reagent, etc.); VALUE; DESCRIPTION.
1; Reagent 1; 3 uL; GPx1 enzyme or no enzyme control in 1536-well, black, solid Greiner assay plate.
2; Compound; 25 nL; Kalypsis pin tool (Wako USA) equipped with a 1536-well pin head.
3; Incubation; 30 min; room temperature.
4; Reagent 2; 1 uL; 10 nM GPX1, 1 mM GSH, 0.5 mM CHP, 0.5 mM NADPH, 100 nM GR, 0.01% BSA substrate
5; Detection; Fluorescence; ViewLux microplate reader, excitation 340 nm and emission 450 nm.
6; Incubation; 15 min; room temperature.
7; Detection; Fluorescence; ViewLux microplate reader, excitation 340 nm and emission 450 nm.
NOTES (numbers refer to Sequence numbers above)
1. 3 uL of 16.66 nM GPX1 and 0.016% BSA in assay buffer (50 mM Tris-HCl, 2 mM EDTA (pH 7.5), 150 mM NaCl) was added to columns 3-48 of 1536-well assay plates using a BioRAPTR Flying Reagent Dispenser (Let's Go Robotics (LGR), Carlsbad, CA). A no-enzyme control (0.01% BSA in TES assay buffer) was added to columns 1-2.
2. 25 nL of test compounds and DMSO controls were added to each well with a pin tool (Kalypsys).
3. The assay plates were incubated for 30 minutes at room temperature.
4. 1 uL of master mix (500 nM glutathione reductase (GR), 5 mM reduced glutathione (GSH), 2.5 mM NADPH in assay buffer) was added. 1 uL of cumene hydroperoxide (CHP) ([2.5 mM] in 50% EtOH) was then added within 5 minutes to initiate the reaction. Final concentrations were: 10 nM GPX1, 1 mM GSH, 0.5 mM CHP, 0.5 mM NADPH, 100 nM GR, 0.01% BSA.
5. Initial fluorescence readout (t=0) at 340/450 nm was measured using a ViewLux multimodal detector (PerkinElmer, Waltham, MA).
7. Endpoint fluorescence readout (t=15) at 340/450 nm was measured 15 min after room temperature incubation.
A general note: Quantitative high-throughput screening tests each substance at several concentrations.
Regarding `CN1N=C2CCN(C(=O)[C@H](COCc3ccccc3)NC(=O)C(C)(C)N)C[C@]2(Cc2ccccc2)C1=O`, the “activity, negative = inhibition” value is 4.86% (inactive).

With `CC1(C)S[C@@H]2[C@H](NC(=O)COc3ccccc3)C(=O)N2[C@H]1C(=O)O`, the “activity, negative = inhibition” value was -14.3% (inactive). Take `CC(OC(=O)OC1CCCCC1)OC(=O)C1=C(CSc2nnnn2CCN(C)C)CS[C@@H]2[C@H](NC(=O)Cc3csc(N)n3)C(=O)N12` (stereo not given in full): the Potency was 7.18 µM (active). For `CCC(C)n1ncn(-c2ccc(N3CCN(c4ccc(OCC5COC(Cn6cncn6)(c6ccc(Cl)cc6Cl)O5)cc4)CC3)cc2)c1=O` (stereo not given), the “outcome” value is “inactive [at 27.7 µM]”.

For the compound `O=C1CCC(C(=O)O)N1` (stereo not given), the outcome was inactive.

Regarding `OC[C@H]1OC(O)C[C@@H](O)[C@@H]1O` (stereo not given in full), the “activity, negative = inhibition” value is 2.48% (inactive).

On to `Cc1ccc2c(c1)-c1nc(-c3ccc(Cl)cc3)cc(-c3coc4ccccc4c3=O)c1CO2`, for which the “activity, negative = inhibition” value is -7.89% (inactive). As to `CCCCC(CC)COC(=O)c1ccc(Nc2nc(Nc3ccc(C(=O)OCC(CC)CCCC)cc3)nc(Nc3ccc(C(=O)OCC(CC)CCCC)cc3)n2)cc1` (stereo not given), the “activity, negative = inhibition” value was 4.21% (inactive). Turning to `CCC(CC)[C@H](NC(C)=O)[C@@H]1[C@H](O)[C@@H](C(=O)O)C[C@H]1N=C(N)N`, the activity, negative = inhibition is -7.9% [at 0.4 µM] (inactive). As for `CSCCNc1nc(SCCC(F)(F)F)nc2c1ncn2[C@@H]1O[C@H](COP(=O)(O)OP(=O)(O)C(Cl)(Cl)P(=O)(O)O)[C@@H](O)[C@H]1O`, the result was inactive.

On to `N=C(N)c1ccc(OCCCOc2ccc(C(=N)N)cc2Br)c(Br)c1`, for which the “activity, negative = inhibition” value is 1.37% (inactive). For `CCO/N=C(\C(=O)N[C@@H]1C(=O)N2C(C(=O)O)=C(Sc3nc(-c4cc[n+](C)cc4)cs3)CS[C@H]12)c1nsc(NP(=O)(O)O)n1`, the Potency was 4.04 µM (active).

Regarding `CC(C)(CO)C(O)C(=O)NCCCC(=O)O` (stereo not given), the “activity, negative = inhibition” value is -11.7% (inactive).

Consider `O=C1O[C@H]2[C@H](OC(O)[C@@H]2O)[C@@H]1O` (stereo not given in full), for which the “activity, negative = inhibition” value is 0.38% [at 98.3 µM] (inactive). In the case of `C[C@H](CCC(=O)O)[C@H]1CC[C@H]2[C@@H]3CC[C@@H]4C[C@H](O)CC[C@]4(C)[C@@H]3C[C@H](O)[C@]12C`, the “activity, negative = inhibition” value was -27.6% (inactive).

Consider `O[C@@H]([C@H](O)[C@@H](O)CBr)[C@@H](O)CBr`, for which the result was inactive.

For `CO[C@H]1C[C@@H]2CC[C@@H](C)[C@@](O)(O2)C(=O)C(=O)N2CCCC[C@H]2C(=O)O[C@H]([C@H](C)C[C@@H]2CC[C@@H](OCCO)[C@H](OC)C2)CC(=O)[C@H](C)/C=C(/C)[C@@H](O)[C@@H](OC)C(=O)[C@H](C)C[C@H](C)\C=C/C=C\C=C/1C`, the “activity, negative = inhibition” value is -28.5% [at 27.7 µM] (inactive).

Turning to `CCCCC(C)(O)CC=C[C@H]1[C@H](O)CC(=O)[C@H]1CCCCCCC(=O)OC` (stereo not given in full), the “activity, negative = inhibition” value is 3.76% (inactive).

In the case of `[2H]N[C@@H](Cc1ccccc1)C(=O)N1CCC[C@H]1C(=O)N[C@@H](CCCNC(=N)N)C(=O)N1CCC[C@H]1C(=O)NCC(=O)NCC(=O)NCC(=O)NCC(=O)N[C@@H](CC(N)=O)C(=O)NCC(=O)N[C@@H](CC(=O)O)C(=O)N[C@@H](Cc1ccccc1)C(=O)N[C@@H](CCC(=O)O)C(=O)N[C@@H](CCC(=O)O)C(=O)N[C@H](C(=O)N1CCC[C@H]1C(=O)N[C@@H](CCC(=O)O)C(=O)N[C@@H](CCC(=O)O)C(=O)N[C@@H](Cc1ccc(O)cc1)C(=O)N[C@@H](CC(C)C)C(=O)O)[C@@H](C)CC`, the outcome was “inactive [at 9.52 µM]”. In the case of `Cc1ccc(-c2nc(-c3cc4cccc(OCc5cccc(C)c5)c4oc3=O)no2)cc1`, the outcome was inactive. Take `CC(C=CC1=C(C)CCCC1(C)C)=CC=CC(C)=CC(=O)Oc1c(C)c(C)c2c(c1C)CC[C@@](C)(CCC[C@H](C)CCC[C@H](C)CCCC(C)C)O2`: the outcome is “inactive [at 4.49 µM]”. For `O[C@@H]1[C@@H](O)[C@@H](O)OC[C@@H]1O`, the “outcome” value is “inactive [at 150 µM]”. In the case of `NC(=O)C1CCCN1C(=O)C(Cc1cnc[nH]1)NC(=O)C1CCC(=O)N1` (stereo not given), the “activity, negative = inhibition” value was -10.5% (inactive). As for `COc1ccc2c(O[C@H]3CC4C(=O)N(C)CCCC/C=C\[C@@H]5C[C@@]5(C(=O)NS(=O)(=O)C5CC5)NC(=O)[C@@H]4C3)cc(-c3nc(C(C)C)cs3)nc2c1C` (stereo not given in full), the “activity, negative = inhibition” value is -2.81% (inactive). Take `CCN1CCN(C2(C(=O)NCCc3ccccc3)Cc3ccccc3C2)CC1`: the “activity, negative = inhibition” value is -19% (inactive). As for `CCCCCCCC/C=C/CCCCCCCC(=O)O`, the outcome was inactive.

For `CCCCC(CC)COc1ccc(-c2nc(-c3ccc(OC)cc3)nc(-c3ccc(OCC(CC)CCCC)cc3O)n2)c(O)c1` (stereo not given), the activity, negative = inhibition is -11% [at 4.49 µM] (inactive). In the case of `Nc1cccc(-c2csc(NC(=O)CCCCCCC(=O)NO)n2)c1`, the “activity, negative = inhibition” value was -13.9% (inactive). The same measure, in the same setting: in the case of `CCCCCCCCCCCCCCCC(=O)OC1CCCn2c1nc(C)c(CCN1CCC(c3noc4cc(F)ccc34)CC1)c2=O` (stereo not given) it was -3.88% (inactive); in that of `CN1CC(O)c2cc(N=NC(=N)N)c(O)cc21` (stereo not given), -16.4% (inactive); in that of `CCCCCCCCn1cc(CC(N)=O)c2cc(-c3cccc(C)c3)ccc21`, -4.03% (inactive).

As for `CC1CCc2c(cc(Br)c(F)c2Br)N1C=O` (stereo not given), the outcome was inactive. With `Cc1ccc2nc(-c3ccc(Cl)c(NC(=O)c4ccc5c(c4)OCCO5)c3)oc2c1`, the “activity, negative = inhibition” value is -1.1% (inactive). On to `C[N+]1(C)C2CC[C@H]1CC(OC(=O)C(O)c1ccccc1)C2` (stereo not given in full), for which the “activity, negative = inhibition” value was 4.79% (inactive). As for `Nc1nc(Cl)nc2c1ncn2C1CC(O)C(CO)O1` (stereo not given), the “activity, negative = inhibition” value was -10.3% (inactive). `CSCC[C@H](N)C(=O)O`: the “activity, negative = inhibition” value was 1.8% [at 27.7 µM] (inactive).

For the compound `C=CC1(C)CC(=O)C2(O)C(C)(O1)C(OC(C)=O)C(OC(=O)CCN(C)C)C1C(C)(C)CCC(O)C12C` (stereo not given), the result was inactive. With `COc1cc2c(cc1OC)[C@H]1C[C@@H](OC(=O)[C@@H](N)C(C)C)[C@H](CC(C)C)CN1CC2`, the “activity, negative = inhibition” value was -8.3% (inactive). On to `CC(C)C[C@H](NC(=O)[C@@H](Cc1c[nH]c2ccccc12)NC(=O)[C@H](Cc1ccc(O)cc1)NC(=O)[C@H](CO)NC(=O)[C@H](Cc1c[nH]c2ccccc12)NC(=O)[C@H](Cc1cnc[nH]1)NC(=O)[C@@H]1CCC(=O)N1)C(=O)N[C@@H](CCCN=C(N)N)C(=O)N1CCC[C@H]1C(=O)NCC(N)=O`, for which the “outcome” value was “inactive [at 27.7 µM]”. In the case of `COc1cc(N)cn[n+]1-c1ccccc1`, the “activity, negative = inhibition” value was -14.8% (inactive).
